Experimental data: publication PMC4336329 (PLoS ONE, 2015)
Among all 310,000 compounds or so, about 14,000 (4.5%) showed an effect of 50% or more. The effect is printed as a negative number. The sample as a whole holds a higher share of strong results than the screen did.

Target: human ether-à-go-go-related gene (hERG) potassium channel (human, UniProt Q12809)
Experiment: primary screen, population patch clamp on CHO cells stably expressing hERG; higher = less effect of the substance
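Also: peak tail current of the secondary pulse compared with the same well before compound.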

Sequence of human ether-à-go-go-related gene (hERG) potassium channel (Q12809 whole entry, looked up): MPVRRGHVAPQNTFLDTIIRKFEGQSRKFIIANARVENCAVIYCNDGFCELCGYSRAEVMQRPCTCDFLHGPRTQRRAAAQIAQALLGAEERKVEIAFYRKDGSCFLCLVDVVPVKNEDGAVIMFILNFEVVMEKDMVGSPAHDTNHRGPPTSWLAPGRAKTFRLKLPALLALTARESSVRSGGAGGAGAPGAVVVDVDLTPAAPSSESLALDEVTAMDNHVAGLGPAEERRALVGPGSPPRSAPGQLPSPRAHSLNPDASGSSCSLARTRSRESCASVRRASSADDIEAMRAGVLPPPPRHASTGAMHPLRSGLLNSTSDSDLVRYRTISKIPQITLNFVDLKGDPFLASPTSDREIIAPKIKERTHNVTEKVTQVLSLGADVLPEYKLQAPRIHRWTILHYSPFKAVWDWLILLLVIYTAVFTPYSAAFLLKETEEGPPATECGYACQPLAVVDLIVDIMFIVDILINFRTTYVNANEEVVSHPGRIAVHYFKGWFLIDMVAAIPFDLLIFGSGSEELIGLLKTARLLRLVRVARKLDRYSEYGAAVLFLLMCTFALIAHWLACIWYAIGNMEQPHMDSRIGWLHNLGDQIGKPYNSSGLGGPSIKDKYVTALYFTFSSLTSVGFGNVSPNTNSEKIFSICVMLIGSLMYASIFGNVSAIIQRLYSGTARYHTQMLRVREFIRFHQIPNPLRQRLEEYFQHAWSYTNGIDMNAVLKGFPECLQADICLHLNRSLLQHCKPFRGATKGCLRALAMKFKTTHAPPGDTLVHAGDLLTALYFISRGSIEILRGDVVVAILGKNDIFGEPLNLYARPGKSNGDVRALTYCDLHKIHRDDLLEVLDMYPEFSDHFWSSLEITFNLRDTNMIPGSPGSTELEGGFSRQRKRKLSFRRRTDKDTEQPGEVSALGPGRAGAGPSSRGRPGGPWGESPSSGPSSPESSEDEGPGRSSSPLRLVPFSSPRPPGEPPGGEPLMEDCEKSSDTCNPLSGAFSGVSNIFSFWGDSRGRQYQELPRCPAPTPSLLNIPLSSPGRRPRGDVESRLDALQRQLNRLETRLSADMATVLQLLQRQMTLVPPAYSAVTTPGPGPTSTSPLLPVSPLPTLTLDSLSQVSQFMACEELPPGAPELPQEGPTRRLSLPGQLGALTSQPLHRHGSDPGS

Row | Compound | hERG current change (%, negative = inhibition) at 10uM [%]
1 | Cc1cc(C)n(-c2nc(N(C)C)nc(N3CCOCC3)n2)n1 | -6.78
2 | O=C(NCCCN1CCCC1)Nc1ccc(F)cc1 | 4.71
3 | Cl.Cn1c(C(=O)N2CCN(Cc3ccc4c(c3)OCO4)CC2)cc2sccc21 | -8.46
4 | Cc1ccc(CN2CCN(/N=C\C=C\c3ccccc3)CC2)cc1 | -72.2
5 | Cc1ccc(C(C)C)c(OCCCN2C(=O)NC(C)(C)C2=O)c1 | -14.3
6 | O=C(NCc1ccc(F)cc1)C1CCN(C(=O)Nc2ccc(F)cc2)CC1 | -49.2
7 | Cc1cccc(CNc2ccc(C(CC(N)=O)NC(=O)Cc3cccc4ccccc34)cc2[N+](=O)[O-])c1 (stereo not drawn) | 7.02
8 | O=C(c1ccc2c(c1)OCO2)C1CCCN(Cc2ccccc2OC(F)F)C1 (stereo not drawn) | -58.8
9 | Cc1noc(/C=C/c2ccccc2F)c1S(=O)(=O)N1CCC(C(=O)N2CCN(C)CC2)CC1 | -19.5
10 | O=C(Cc1cccs1)N/N=C/C=C/c1ccccc1[N+](=O)[O-] | -0.125
11 | Cc1c(N=N/C(C(=O)Nc2ccccc2)=C(/O)c2ccccc2)c(=O)n(-c2ccccc2)n1C | 8.85
12 | CC1CN(Cc2ccc(C#N)cc2Cl)CC(C)O1.Cl (stereo not drawn) | 0.479
13 | CCc1ccc(Nc2ccc(C(N)=O)cc2[N+](=O)[O-])cc1 | 8.56
14 | Cc1cc(C(=O)NN)c(C)o1 | 10.3
15 | CCOC(=O)c1c(CNc2ccncc2)n(C)c2cc(Br)c(O)cc12.Cl | 18.8
16 | O=C(CNC(=O)C1COc2ccccc2O1)N/N=C/c1ccc([N+](=O)[O-])cc1 (stereo not drawn) | -71.8
17 | CCc1sc2nc(SCC(=O)Nc3cc(C)on3)n(-c3cccc(OC)c3)c(=O)c2c1C | 10.2
18 | Cc1nnc(C)c2c(C)n(-c3ccc(Cl)c(N)c3)c(C)c12 | -45
19 | O=C(C1CCN(c2ncnc3c2sc2cccc(F)c23)CC1)N1CCOCC1 | -27.8
20 | O=C(CCCCn1c(=O)[nH]c2ccccc2c1=O)N1CCN(c2cccc(C(F)(F)F)c2)CC1 | -56.1
21 | CCCCN(CCCC)c1nc(-c2ccncc2)nc2ccccc12 | -0.281
22 | C=CCc1ccc(OCC(O)COc2ccc(CC=C)cc2OC)c(OC)c1 | -24.5
23 | Cc1ccsc1C(=O)N1CCN(c2ncccn2)CC1 | 7.76
24 | O=c1oc2cc(OCc3ccc(C(F)(F)F)cc3)ccc2cc1-c1ccccn1 | 10.4

Row | Compound | hERG current change (%, negative = inhibition) at 10uM [%]
25 | COc1ccc(-c2csc(NC(=O)c3c(OC)cccc3OC)n2)cc1 | 7.77
26 | CC(C)CCC(CCN1CCCC1)c1ccc2c(c1)OCO2.O=C(O)C(=O)O (stereo not drawn) | -78.1
27 | CCn1c(=O)c(C(=O)NCc2ccccc2)c(O)c2ccccc21 | 19.1
28 | Cc1cccc(NC2=C(NC(=O)c3ccccc3)C(=O)c3ccccc3C2=O)c1 | -19.4
29 | C/C(Cl)=C/Cn1c(SCCN2CCOCC2)nc2c1c(=O)[nH]c(=O)n2C | -64.6
30 | O=C(c1ccc(NC2=NC3CS(=O)(=O)CC3S2)cc1)N1CCN(c2ccc([N+](=O)[O-])cc2)CC1 (stereo not drawn) | -4.75
31 | CCCn1c2ccc(F)cc2c2nnc(SCCN3CCCCC3)nc21 | -64.2
32 | CCc1nnc(NC(=O)CCC(=O)NC2CC2)s1 | -50.5
33 | CC(=O)c1c(N2CCN(Cc3ccccc3)CC2)[nH]c(-c2ccccc2)nc1=S | 2.17
34 | COc1cc(Nc2c3c(nc4ccccc24)CCC3)cc(OC)c1OC | -60
35 | CC(C)OCC(O)CN1CCC(Cc2ccccc2)CC1.Cl (stereo not drawn) | -56.9
36 | CCN(CC)S(=O)(=O)c1ccc(OC)c(NC(=O)c2cccc(C)c2[N+](=O)[O-])c1 | -14.5
37 | CC1CCN(c2nc(-c3ccncc3)nc3ccccc23)CC1 | -27
38 | COC(=O)c1cscc1NC(C)=O | 20.7
39 | O=C(O)C(=O)O.c1ccc(COc2ccc(OCCCCN3CCCC3)cc2)cc1 | -64
40 | COc1ccc(C(=O)N/C(=C\c2ccco2)C(=O)NCCN2CCOCC2)cc1 | 8.33
41 | CCC(CO)N=CC1=C(O)CC(c2ccccc2)CC1=O (stereo not drawn) | 17.1
42 | Cc1noc(C)c1COC(=O)c1ccc(N(C)C)cc1 | -9.83
43 | CCCC(=O)Nc1nnc(Cc2ccccc2)s1 | -0.72
44 | CN(C)NC1CC(=O)N(c2ccccc2)C1=O (stereo not drawn) | 15.9
45 | COc1ccccc1C(=O)N/C(=C\c1ccccc1)C(=O)NCc1ccco1 | -38.1
46 | CC(/C=C/c1ccccc1)=N/NC(=O)c1cc([N+](=O)[O-])cc([N+](=O)[O-])c1 | 8
47 | COc1ccc(N(C(=O)c2cccnc2)S(=O)(=O)c2cc(OC)ccc2OC)cc1 | -21.8
48 | C=CCn1c(SCC(=O)Nc2ccc(C(=O)OCC)cc2)nnc1-c1cccs1 | 16.7
